Source: the supplement of paper PMC10849652
The full data set covers some 7,900 targets. This sample favours those with a hit. About 0.6% of all pairs of compound and target were hits. Unmarked numbers belong to inactive results.

How the values were obtained:
Assay in all cases: log2 fold change, soluble protein after heating vs DMSO (PISA); higher = thermal stabilisation; K562 cells, 10 uM, 30 min; active = over 0.2 and 3.5 SD of the protein, either way, in both replicates (recomputed)
[1] = compound: CC1=C(C=C(C=C1)NC(=O)C2=CC(=CC=C2)C(C)(C)C#N)NC3=CC4=C(C=C3)N=CN(C4=O)C
How it was run: (§1)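 K562 cells at 2×10^6 cells/mL were exposed to 10 μM compound for 30 min, then aliquots were heated for 3 min across 48°C-58°C, pooled, and extracted in PBS containing 0.5% NP-40 at 4°C. The supernatant after 21,000xg for 90 min was taken as soluble protein and measured by TMTpro 16plex LC-MS/MS with channel sums equalised. Thermal stability is reported relative to control samples, with values from duplicates. Fold changes are given on a log2 scale.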

[2] = compound: CC1=C(C=C(C=C1)NC(=O)C2=CC(=CC=C2)N(C)C)NC(=O)C3=CC=C(C=C3)O
How it was run: as §1

[3] = compound: CC1=CC=C(C=C1)SC2=C3C=C(SC3=CN=C2)C(=O)N
How it was run: as §1

[4] = compound: CC1=NC(=CC=C1)C2=C(N=C(N2)C(C)(C)C)C3=CC4=NC=CN=C4C=C3
How it was run: as §1

[5] = compound: CCCCN(Cc1ccc(C(=O)NO)cc1)C(=O)Nc1ccccc1 [Nexturastat A]
How it was run: as §1

[6] = compound: CCCS(=O)(=O)Nc1ccc(F)c(C(=O)c2c[nH]c3ncc(-c4ccc(Cl)cc4)cc23)c1F [vemurafenib]
How it was run: as §1

[7] = compound: CCCS(=O)(=O)Nc1ccc(F)c(C(=O)c2c[nH]c3ncc(Cl)cc23)c1F
How it was run: as §1

[8] = compound: CCCc1cc(C)[nH]c(=O)c1CNC(=O)c1cc(-c2ccnc(N3CCN(C)CC3)c2)cc2c1cnn2C(C)C
How it was run: as §1

[9] = compound: CCN(CC)Cc1ccc2cc(COC(=O)Nc3ccc(C(=O)NO)cc3)ccc2c1 [givinostat]
How it was run: as §1

[10] = compound: CCN(CCCOc1ccc2c(Nc3cc(CC(=O)Nc4cccc(F)c4)[nH]n3)ncnc2c1)CCOP(=O)(O)O [barasertib]
How it was run: as §1

[11] = compound: CC[C@@H]1C(=O)N(C)c2cnc(Nc3ccc(C(=O)NC4CCN(C)CC4)cc3OC)nc2N1C1CCCC1
How it was run: as §1

[12] = compound: CC[C@@H]1C(=O)N(C)c2cnc(Nc3ccc(C(=O)N[C@H]4CC[C@H](N5CCN(CC6CC6)CC5)CC4)cc3OC)nc2N1C(C)C [volasertib]
How it was run: as §1

[13] = compound: CC[C@H](C)N1C=C(C2=C(C=C(C=C21)C3=CN=C(C=C3)N4CCNCC4)C(=O)NCC5=C(C=C(NC5=O)C)C)C
How it was run: as §1

[14] = compound: CC[C@H](C)[C@@H](C(=O)N[C@@H]([C@@H](C)O)C(=O)N[C@@H](CC(C)C)C(=O)[C@]1(CO1)C)NC(=O)[C@H]([C@@H](C)CC)N(C)C(=O)C [epoxomicin]
How it was run: as §1

[15] = compound: CCn1c(C(=O)N(C2CC2)C2CC2)cc2c3c(ncn3C)c(Nc3cc(C)n(C)n3)nc21
How it was run: as §1

[16] = compound: CCn1cc(-c2ccnc3[nH]c(-c4cccc(CN(C)C)c4)cc23)c(-c2ccc(NC(=O)N(C)C)cc2)n1
How it was run: as §1

[17] = compound: CN(C)CC(=O)Nc1ccc2[nH]c(=O)c3ccccc3c2c1
How it was run: as §1

[18] = compound: CN(CCOC1=CC=C(C=C1)C[C@H]2C(=O)NC(=O)S2)C3=CC=CC=N3 (racemic) [rosiglitazone]
How it was run: as §1

[19] = compound: CN1C2=C(C3=C1C(=O)N(N=C3)CC4=CC(=CC=C4)N)SC(=C2)S(=O)C
How it was run: as §1

[20] = compound: CN1CCC(CNc2ccc3ncc(-c4cccc(OC(F)(F)F)c4)n3n2)CC1
How it was run: as §1

UniProt O00629, sequence (O00629 whole entry, looked up): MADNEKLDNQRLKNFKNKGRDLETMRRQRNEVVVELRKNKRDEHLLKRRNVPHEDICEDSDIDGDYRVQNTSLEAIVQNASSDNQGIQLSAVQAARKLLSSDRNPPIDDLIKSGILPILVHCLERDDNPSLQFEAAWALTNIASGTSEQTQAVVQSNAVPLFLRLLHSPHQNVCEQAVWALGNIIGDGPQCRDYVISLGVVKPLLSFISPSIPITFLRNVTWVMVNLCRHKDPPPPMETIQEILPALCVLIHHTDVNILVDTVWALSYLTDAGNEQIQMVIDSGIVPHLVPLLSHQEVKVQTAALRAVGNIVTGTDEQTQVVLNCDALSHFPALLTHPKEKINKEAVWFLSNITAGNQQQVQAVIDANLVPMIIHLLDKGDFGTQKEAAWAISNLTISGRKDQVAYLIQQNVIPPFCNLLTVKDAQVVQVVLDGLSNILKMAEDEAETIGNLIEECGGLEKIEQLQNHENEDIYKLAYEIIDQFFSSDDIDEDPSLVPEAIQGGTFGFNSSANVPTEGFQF
UniProt Q9H0B6, sequence (Q9H0B6 whole entry, looked up): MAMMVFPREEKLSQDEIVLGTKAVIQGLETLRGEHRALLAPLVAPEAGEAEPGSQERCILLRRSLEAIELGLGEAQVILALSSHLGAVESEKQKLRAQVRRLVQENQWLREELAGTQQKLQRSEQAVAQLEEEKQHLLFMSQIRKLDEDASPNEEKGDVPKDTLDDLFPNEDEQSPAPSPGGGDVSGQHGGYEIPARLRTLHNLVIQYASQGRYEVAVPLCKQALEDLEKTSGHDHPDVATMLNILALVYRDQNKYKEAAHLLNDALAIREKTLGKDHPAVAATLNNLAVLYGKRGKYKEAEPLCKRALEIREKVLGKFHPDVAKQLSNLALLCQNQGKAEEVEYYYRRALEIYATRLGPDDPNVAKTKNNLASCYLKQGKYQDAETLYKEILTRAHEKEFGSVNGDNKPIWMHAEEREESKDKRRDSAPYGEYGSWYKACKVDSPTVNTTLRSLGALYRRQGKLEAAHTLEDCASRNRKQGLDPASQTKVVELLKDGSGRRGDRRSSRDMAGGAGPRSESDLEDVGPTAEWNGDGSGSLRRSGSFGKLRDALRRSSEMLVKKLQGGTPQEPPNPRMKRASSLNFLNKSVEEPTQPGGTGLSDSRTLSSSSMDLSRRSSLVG
UniProt P43362, sequence (P43362 whole entry, looked up): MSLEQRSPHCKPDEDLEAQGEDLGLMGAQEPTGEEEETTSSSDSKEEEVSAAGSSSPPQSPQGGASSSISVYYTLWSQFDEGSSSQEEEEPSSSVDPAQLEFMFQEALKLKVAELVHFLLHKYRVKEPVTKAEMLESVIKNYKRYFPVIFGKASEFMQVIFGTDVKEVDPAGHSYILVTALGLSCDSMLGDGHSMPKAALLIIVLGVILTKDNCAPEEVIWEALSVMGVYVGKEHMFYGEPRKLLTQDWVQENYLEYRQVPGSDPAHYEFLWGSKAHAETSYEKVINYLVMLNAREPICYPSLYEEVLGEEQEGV
UniProt P49006, sequence (P49006 whole entry, looked up): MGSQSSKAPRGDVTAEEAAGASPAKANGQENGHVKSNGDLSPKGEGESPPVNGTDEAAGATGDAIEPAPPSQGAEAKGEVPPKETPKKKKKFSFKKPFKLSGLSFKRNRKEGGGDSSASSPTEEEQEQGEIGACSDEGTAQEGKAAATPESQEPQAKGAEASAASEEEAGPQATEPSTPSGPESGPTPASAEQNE
UniProt Q13418, sequence (Q13418 whole entry, looked up): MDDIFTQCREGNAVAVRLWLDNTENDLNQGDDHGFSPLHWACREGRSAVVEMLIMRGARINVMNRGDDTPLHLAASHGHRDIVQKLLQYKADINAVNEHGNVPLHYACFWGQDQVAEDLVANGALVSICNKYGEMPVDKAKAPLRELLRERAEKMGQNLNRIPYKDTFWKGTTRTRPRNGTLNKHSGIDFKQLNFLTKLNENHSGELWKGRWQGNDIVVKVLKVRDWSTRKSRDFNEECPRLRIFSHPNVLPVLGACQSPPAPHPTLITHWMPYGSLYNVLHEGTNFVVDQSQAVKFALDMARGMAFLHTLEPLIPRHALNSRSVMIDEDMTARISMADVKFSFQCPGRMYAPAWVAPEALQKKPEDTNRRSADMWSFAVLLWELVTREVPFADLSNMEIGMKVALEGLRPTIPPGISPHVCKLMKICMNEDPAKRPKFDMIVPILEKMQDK
UniProt Q9NQG6, sequence (Q9NQG6 whole entry, looked up): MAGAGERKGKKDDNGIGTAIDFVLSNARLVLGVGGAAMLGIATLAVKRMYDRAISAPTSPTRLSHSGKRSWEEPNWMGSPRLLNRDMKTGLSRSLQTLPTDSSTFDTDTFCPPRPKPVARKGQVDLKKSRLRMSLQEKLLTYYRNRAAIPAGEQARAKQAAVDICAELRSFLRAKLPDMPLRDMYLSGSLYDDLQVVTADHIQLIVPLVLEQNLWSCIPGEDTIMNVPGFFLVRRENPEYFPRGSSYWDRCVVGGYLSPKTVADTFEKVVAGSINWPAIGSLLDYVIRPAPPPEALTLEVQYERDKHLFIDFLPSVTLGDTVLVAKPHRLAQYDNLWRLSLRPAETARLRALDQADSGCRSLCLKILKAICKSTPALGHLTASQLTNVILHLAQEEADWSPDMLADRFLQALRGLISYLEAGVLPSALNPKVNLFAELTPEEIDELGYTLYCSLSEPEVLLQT
UniProt Q15648, sequence (Q15648 whole entry, looked up): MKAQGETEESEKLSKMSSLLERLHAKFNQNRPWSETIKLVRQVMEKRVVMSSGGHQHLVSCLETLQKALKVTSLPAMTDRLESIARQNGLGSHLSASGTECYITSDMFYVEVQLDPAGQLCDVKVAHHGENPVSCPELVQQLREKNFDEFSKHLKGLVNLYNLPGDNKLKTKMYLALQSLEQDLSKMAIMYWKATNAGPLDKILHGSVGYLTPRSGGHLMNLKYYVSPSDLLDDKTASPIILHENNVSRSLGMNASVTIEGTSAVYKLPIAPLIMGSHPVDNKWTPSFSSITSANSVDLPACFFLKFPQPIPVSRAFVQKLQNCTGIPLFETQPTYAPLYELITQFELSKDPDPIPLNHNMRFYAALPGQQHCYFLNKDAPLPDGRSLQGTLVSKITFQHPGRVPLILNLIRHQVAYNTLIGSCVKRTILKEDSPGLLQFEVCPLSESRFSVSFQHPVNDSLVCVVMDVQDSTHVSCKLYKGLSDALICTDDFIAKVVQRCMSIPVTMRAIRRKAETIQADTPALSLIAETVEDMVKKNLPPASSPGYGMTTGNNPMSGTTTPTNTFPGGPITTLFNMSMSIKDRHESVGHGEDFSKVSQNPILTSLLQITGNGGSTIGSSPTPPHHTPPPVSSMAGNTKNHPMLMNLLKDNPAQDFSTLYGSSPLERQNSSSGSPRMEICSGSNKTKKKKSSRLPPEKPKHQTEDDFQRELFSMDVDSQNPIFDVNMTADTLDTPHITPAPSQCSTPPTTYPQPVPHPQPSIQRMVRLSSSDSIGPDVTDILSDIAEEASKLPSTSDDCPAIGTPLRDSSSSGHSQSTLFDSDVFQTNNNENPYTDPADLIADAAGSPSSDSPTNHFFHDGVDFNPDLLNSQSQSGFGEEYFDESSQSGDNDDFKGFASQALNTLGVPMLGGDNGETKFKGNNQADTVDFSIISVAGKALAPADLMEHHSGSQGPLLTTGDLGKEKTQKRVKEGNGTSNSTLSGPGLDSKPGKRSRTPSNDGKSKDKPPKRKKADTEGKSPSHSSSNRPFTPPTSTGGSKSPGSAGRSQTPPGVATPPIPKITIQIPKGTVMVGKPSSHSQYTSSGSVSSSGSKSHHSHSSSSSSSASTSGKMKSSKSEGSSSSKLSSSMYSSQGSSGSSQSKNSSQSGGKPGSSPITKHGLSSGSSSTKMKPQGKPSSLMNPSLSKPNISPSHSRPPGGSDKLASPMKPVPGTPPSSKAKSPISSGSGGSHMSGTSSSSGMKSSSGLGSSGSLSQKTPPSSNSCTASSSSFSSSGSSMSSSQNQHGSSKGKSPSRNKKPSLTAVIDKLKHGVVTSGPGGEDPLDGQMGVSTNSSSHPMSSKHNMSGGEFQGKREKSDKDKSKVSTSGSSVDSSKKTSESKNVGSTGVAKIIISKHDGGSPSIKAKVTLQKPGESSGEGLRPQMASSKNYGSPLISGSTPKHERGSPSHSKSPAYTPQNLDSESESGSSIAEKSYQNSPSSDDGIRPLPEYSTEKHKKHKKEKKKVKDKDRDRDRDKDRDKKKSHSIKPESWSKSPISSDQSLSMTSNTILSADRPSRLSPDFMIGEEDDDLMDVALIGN
UniProt Q8NC54, sequence (Q8NC54 whole entry, looked up): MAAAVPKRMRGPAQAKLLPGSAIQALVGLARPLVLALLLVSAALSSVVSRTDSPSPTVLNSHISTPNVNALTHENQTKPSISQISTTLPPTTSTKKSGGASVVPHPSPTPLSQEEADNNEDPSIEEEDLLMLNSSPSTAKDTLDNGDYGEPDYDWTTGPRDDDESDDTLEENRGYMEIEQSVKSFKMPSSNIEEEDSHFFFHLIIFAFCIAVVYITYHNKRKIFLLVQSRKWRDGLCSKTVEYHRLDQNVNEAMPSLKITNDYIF
UniProt O14880, sequence (O14880 whole entry, looked up): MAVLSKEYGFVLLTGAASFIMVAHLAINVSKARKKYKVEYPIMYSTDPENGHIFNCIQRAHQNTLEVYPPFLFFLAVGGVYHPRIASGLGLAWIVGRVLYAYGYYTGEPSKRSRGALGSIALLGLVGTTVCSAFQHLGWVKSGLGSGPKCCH
UniProt Q8WV07, sequence (Q8WV07 whole entry, looked up): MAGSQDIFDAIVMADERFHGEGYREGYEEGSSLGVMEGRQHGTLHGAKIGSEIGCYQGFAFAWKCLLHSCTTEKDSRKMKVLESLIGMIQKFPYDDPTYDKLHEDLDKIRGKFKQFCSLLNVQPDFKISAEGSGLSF

Row | Target | log2 fold change [1] | log2 fold change [2] | log2 fold change [3] | log2 fold change [4] | log2 fold change [5] | log2 fold change [6] | log2 fold change [7] | log2 fold change [8] | log2 fold change [9] | log2 fold change [10] | log2 fold change [11] | log2 fold change [12] | log2 fold change [13] | log2 fold change [14] | log2 fold change [15] | log2 fold change [16] | log2 fold change [17] | log2 fold change [18] | log2 fold change [19] | log2 fold change [20]
1 | MAP1LC3B2 (UniProt A6NCE7) | 0.021 | -0.034 | -0.029 | 0.04 | -0.028 | 0.088 | 0.01 | 0.041 | 0.038 | 0 | -0.074 | -0.072 | 0.05 | 0 | -0.003 | 0.004 | 0 | 0.044 | -0.015 | 0.108
2 | KCTD10 (UniProt Q9H3F6) | -0.055 | 0.022 | -0.025 | 0.017 | 0.051 | -0.013 | -0.029 | 0.024 | 0.025 | 0.021 | 0.046 | 0.022 | 0.055 | -0.019 | 0 | -0.01 | 0.023 | 0.04 | 0.003 | 0.257 (active)
3 | KPNA4 (UniProt O00629) | 0.016 | 0.007 | 0.017 | 0.045 | -0.008 | 0.031 | 0.038 | 0.023 | 0.006 | 0.007 | -0.008 | -0.251 | 0.033 | -0.008 | 0.038 | 0.029 | 0 | 0.01 | -0.066 | -0.052
4 | MIEF1 (UniProt Q9NQG6) | 0.054 | 0.009 | 0.023 | 0.13 | -0.067 | -0.02 | 0.019 | 0.008 | -0.044 | 0.015 | -0.053 | -0.098 | 0.031 | 0.073 | 0.019 | 0.019 | 0.054 | 0.041 | -0.018 | -0.546 (active)
5 | MAGEA9 (UniProt P43362) | -0.033 | 0.05 | -0.005 | -0.087 | 0.005 | -0.031 | 0.072 | 0.054 | 0.066 | 0.036 | -0.11 | -0.39 (active) | -0.057 | -0.044 | -0.05 | -0.088 | 0.044 | 0.038 | -0.084 | -0.116
6 | MED1 (UniProt Q15648) | -0.043 | 0.084 | -0.067 | -0.06 | 0.079 | -0.028 | -0.034 | -0.006 | 0.001 | -0.023 | 0.073 | 0.077 | 0.076 | -0.051 | -0.001 | -0.04 | -0.054 | 0.001 | 0.024 | -0.025
7 | KCT2 (UniProt Q8NC54) | 0.104 | 0.007 | 0.006 | 0.017 | -0.102 | -0.013 | -0.011 | -0.008 | -0.108 | -0.025 | -0.312 | -0.076 | -0.006 | -0.063 | 0.089 | -0.03 | 0.064 | 0.009 | -0.051 | -0.037
8 | MARCKSL1 (UniProt P49006) | 0.039 | 0.011 | -0.111 | 0.032 | -0.127 | 0.005 | -0.125 | 0.005 | 0.041 | 0.034 | -0.055 | 0.038 | 0.021 | -0.055 | 0.02 | -0.015 | -0.044 | 0.012 | -0.08 | 0.147
9 | ILK (UniProt Q13418) | -0.179 | -0.053 | 0.025 | -0.208 | 0.135 | -0.075 | -0.005 | -0.031 | 0.041 | 0.019 | 0.033 | 0.064 | 0.035 | -0.04 | -0.037 | -0.052 | -0.006 | 0.051 | 0.125 | -0.191
10 | LMNB2 (UniProt Q03252) | -0.022 | 0.015 | -0.025 | 0.063 | -0.04 | 0.019 | 0.045 | -0.014 | 0.047 | 0.039 | 0.027 | -0.077 | 0.024 | 0.028 | -0.061 | 0.043 | -0.033 | -0.005 | -0.01 | 0.014
11 | LTO1 (UniProt Q8WV07) | 0.021 | -0.042 | -0.021 | -0.009 | 0.245 | 0.101 | 0.027 | 0 | -0.121 | -0.04 | -0.018 | 0.322 | 0.058 | 0.063 | -0.008 | -0.029 | -0.312 (active) | 0.013 | -0.105 | 0.035
12 | MIEF1 (UniProt L0R8F8) | -0.007 | 0.003 | 0.019 | -0.026 | 0.092 | 0.079 | 0.102 | -0.001 | 0.006 | 0.003 | -0.028 | -0.076 | -0.106 | 0.022 | 0.017 | -0.065 | -0.018 | -0.019 | -0.028 | -0.021
13 | MAPK8 isoform 3 (UniProt P45983) | -0.038 | -0.026 | -0.015 | -0.012 | -0.099 | 0.027 | 0.012 | 0.016 | 0.119 | 0.056 | -0.112 | -0.249 | 0.003 | 0.117 | -0.036 | 0.006 | 0.004 | 0.095 | 0.013 | -0.054
14 | MGST3 (UniProt O14880) | -0.029 | 0.005 | 0 | -0.049 | 0.015 | -0.037 | -0.011 | -0.057 | 0.003 | 0.003 | -0.005 | 0.048 | -0.107 | -0.016 | 0.066 | -0.047 | -0.017 | -0.043 | -0.027 | 0.097
15 | KLC2 (UniProt Q9H0B6) | 0.025 | -0.055 | 0.021 | 0.015 | 0.001 | 0.012 | 0.096 | 0.001 | 0.044 | 0.006 | -0.03 | -0.059 | 0.038 | 0.015 | -0.046 | 0.02 | -0.003 | 0.057 | -0.013 | -0.131
16 | MFGE8 (UniProt Q08431) | 0.034 | -0.027 | -0.122 | -0.061 | 0.161 | -0.028 | -0.124 | 0.019 | -0.004 | -0.057 | 0.061 | 0.362 | -0.007 | -0.003 | 0.063 | -0.057 | -0.103 | -0.092 | 0.114 | 0.098
